From PubChem
Calb FLC: C. albicans growth modulation with fluconazole | AID 1979 | 300,000 compounds, 0.57% hits | C. albicans CaCi-2 (fluconazole-resistant clinical isolate) + fluconazole, Alamar Blue growth, 48 h | growth inhibition, % (no concentration beside the values);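 active = growth inhibition above about 58% in most replicates, limit read from the data, passing the limit was not always enough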;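 note: all wells also contain fluconazole at 8 µg/ml as a sub-toxic cotreatment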
tim10-1 inh: growth inhibitors of tim10-1 mutant yeast | inhibition, % at 20 µM | 330,000 compounds, 2.2% hits | S. cerevisiae tim10-1 ts strain growth, BacTiter-Glo, 24 h | AID 463190;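 active = inhibition of at least 40%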;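 note: mutant grown at 25 °C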
PfHsp90 set2: growth inhibition of yeast expressing Plasmodium Hsp90 | S. cerevisiae expressing PfHsp90, BacTiter-Glo ATP, 48 h; yeast lacking PDR1 and PDR3 efflux regulators | inhibition, % at 9.4 µM | 310,000 compounds, 0.32% hits;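 active = every replicate shows inhibition above about 80%, whatever the replicate mean, limit read from the data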
tim23-1 inh: growth inhibitors of tim23-1 mutant yeast; AID 463212; 330,000 compounds, 1.3% hits; inhibition, % at 20 µM; S. cerevisiae tim23-1 growth, BacTiter-Glo luminescence, 24 h;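 active = growth inhibition of the mutant yeast at or above 50%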;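 note: temperature-sensitive mutant grown at 25 °C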
TIM10 inh: inhibits growth of TIM10 yeast strain; S. cerevisiae TIM10 strain growth, BacTiter-Glo luminescence, 24 h; 330,000 compounds, 1.4% hits; inhibition, % at 10 µM;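 active = inhibition of 40% or more at the single tested concentration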;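 note: wild-type TIM10 isogenic control strain grown at permissive 25 °C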
SKKanGAS inh: SKKanGAS growth inhibition; 300,000 compounds, 1.3% hits; inhibition, % at 7.5 µM; AID 1662; S. pyogenes SKKanGAS, kanamycin growth, BacTiter-Glo, 6 h;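 active = mean replicate score, as percent of positive control median, at least 50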;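 note: strain carries kanamycin resistance gene driven by streptokinase promoter and grows in 40 µg/ml kanamycin; loss of luminescence reflects streptokinase promoter inhibition or plain growth inhibition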
tim10-1 confirm: tim10-1 yeast growth inhibition, confirmed | inhibition, % at 20 µM | AID 463213 | 7,400 compounds, 56% hits | S. cerevisiae tim10-1 ts strain growth, BacTiter-Glo, 24 h | shares compounds with tim10-1 inh;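 active = inhibition of yeast growth at or above a set limit in either of two repeat tests at 20 µM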;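 note: tim10-1 mutant grown at permissive 25 °C to find synthetic lethal compounds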
Each line names hits and unclear results; the compound was inactive in the other large screens (follow-up assays come after a bar, where shown). An excerpt weighted towards active compounds, which were near 4.7% of everything screened.

CCCCCCCCn1c(=O)c(C(=O)OCC)c(O)c2ccccc21	none (no result: PfHsp90 set2)
Cc1cc(NCCCn2ccnc2)n2ncc(-c3ccc(Cl)cc3)c2n1	tim10-1 inh 41 | tim10-1 confirm inactive
COc1ccc(C2(O)CC3CCC(C2)N3c2cc(C)nc(-c3ccccc3)n2)cc1 (stereo not given)	tim10-1 inh 42 | tim10-1 confirm 32
Fc1ccc(CNC(=S)Nc2cccc(C(F)(F)F)c2)cc1	tim10-1 inh 51 | tim10-1 confirm 43
CCOC(=O)Cc1nnc(NC(=O)CCc2ccccc2)s1	none
COc1ccc(NC(=O)c2cc(C)cc(C)c2)cc1S(=O)(=O)N1CCCCC1	none (no result: Calb FLC, SKKanGAS inh)
COc1ccc(C=NNc2nc3ccccc3s2)cc1	none (no result: Calb FLC, tim10-1 inh, tim23-1 inh, TIM10 inh, SKKanGAS inh)
O=S(=O)(N/N=C1/CC(c2ccccc2)Oc2ccccc21)c1ccc(Br)cc1 (stereo not given)	tim10-1 inh 41 (no result: PfHsp90 set2) | tim10-1 confirm 29
COc1ccc(CN(C)CC(=O)Nc2cccc(S(=O)(=O)N(C)c3ccccc3)c2)c(OC)c1	none (no result: Calb FLC, SKKanGAS inh)
CCOCCCNC(=O)c1ccc2c(c1)ncn2-c1cccc(C)c1	none
CCOC(=O)CN1CCC(c2cc(-c3ccc(Cl)cc3)n[nH]2)CC1	none
C/C(=N/NC(=O)c1ccc(Br)o1)c1cccc(NC(=O)c2ccc(F)cc2)c1	tim10-1 inh 49.3 (no result: PfHsp90 set2) | tim10-1 confirm 39.5
CC(C)(C)c1ccc(C(=O)NNc2cc(N3CCCCC3)nc(N3CCCCC3)n2)cc1	tim10-1 inh 40.1 | tim10-1 confirm 35.9
CCOc1ccc(Br)cc1S(=O)(=O)Nc1cccc(S(=O)(=O)Nc2ccccc2C(=O)O)c1	none (no result: Calb FLC, SKKanGAS inh)
O=C(Nc1cccc(-c2cccc(F)c2)c1)C1CCN(C2CCOCC2)CC1	tim10-1 inh 43.0 | tim10-1 confirm inactive
CCCn1c2ccc(C)cc2c2n[nH]c(=S)nc21	tim10-1 inh 46 | tim10-1 confirm inactive
CCCNC(=O)Nc1ccc(F)c(Cl)c1	none
Cc1ccccc1OCC(=O)NCC(=O)N/N=C/c1ccc(Br)o1	none
FC(F)(F)c1nnc2c(Sc3ccccn3)nc3ccccc3n12	tim10-1 inh 55 (no result: PfHsp90 set2) | tim10-1 confirm 35
Cc1ccccc1C(=O)/C=C1/c2ccccc2CC(C)(C)N1C	tim10-1 inh 42 (no result: PfHsp90 set2) | tim10-1 confirm inactive
COc1cc(C(=O)Nc2ccc(S(=O)(=O)N3CCCCC3C)cc2)cc(OC)c1OC (stereo not given)	tim10-1 inh 46.2 | tim10-1 confirm 37.6
O=C(NC1=NCCS1)c1cc(-c2cccnc2)nc2ccccc12	none
COc1ccc(COC(=O)Nc2cc3c(C(F)(F)F)nn(C)c3s2)cc1	tim10-1 inh 43.8 | tim10-1 confirm inactive
CC(C)c1cccc(C(C)C)c1NC(=O)CNCc1ccccc1F	tim10-1 inh 47 | tim10-1 confirm inactive
COc1ccc(/C(N)=N/OC(=O)CN(C)S(=O)(=O)c2ccc(C)cc2)cc1	none (no result: Calb FLC, tim10-1 inh, tim23-1 inh, TIM10 inh, SKKanGAS inh)
Cc1cccc(CNC(=O)c2ccc(NC(=O)C3=CSCCO3)cc2)c1	tim10-1 inh 50.1 | tim10-1 confirm inactive
Cc1c(/C=C/C(=O)c2ccccc2O)cnn1C	tim10-1 inh 49.6 | tim10-1 confirm 38.6
Cc1ccc(S(=O)(=O)N2CCN(C(=O)COC(=O)CCOc3ccccc3)CC2)c(C)c1	none (no result: Calb FLC, SKKanGAS inh)
c1ccc2c(CN3CCOCC3)csc2c1	none
CC#CC[N+](C)(C)CCCCCCCC	none
Cc1sc2nc[nH]c(=S)c2c1-c1ccccc1	tim10-1 inh 40 | tim10-1 confirm inactive
Cc1ccc(NCc2nnc(SCC(=O)c3ccccc3)o2)c(C)c1	tim10-1 inh 42.1 (no result: PfHsp90 set2) | tim10-1 confirm inactive
CC(C)(C)c1ccc(-c2csc(NNC3=NCCCCC3)n2)cc1	tim10-1 inh 45 | tim10-1 confirm inactive
Nc1c(-c2ccccc2)nc(Cl)nc1-c1ccccc1	none (no result: PfHsp90 set2)
O=C1C(c2ccc(F)cc2)N(Cc2ccc3c(c2)OCO3)C(=O)CN1C1CCCCC1 (stereo not given)	tim10-1 inh 40 | tim10-1 confirm inactive
CC(NC(=O)C1CCN(S(=O)(=O)c2cccs2)CC1)c1cccc(Cl)c1 (stereo not given)	none (no result: Calb FLC, SKKanGAS inh)
CCOCCCNc1ncnc2c1nc1n2CCCC1	none
O=C(NS(=O)(=O)Nc1ccccc1)C1=C(N2CCCC2)COC1=O	none (no result: Calb FLC, SKKanGAS inh)
O=S(=O)(c1cccc2cccnc12)N1CCN(Cc2ccccc2)CC1	none
COc1cc(-c2nnc(COC(=O)c3ccc(C)o3)o2)cc(OC)c1OC	none (no result: Calb FLC, SKKanGAS inh)
Cn1ncc([N+](=O)[O-])c1C(=O)Nc1nc2ccccc2n1CCN1CCCCC1	Calb FLC inconclusive
Cn1nnnc1SC(C(=O)Nc1ccc(F)cc1)c1ccccc1 (stereo not given)	none
COc1ccc2[nH]c(C(=O)N3CCN(c4ccccc4F)CC3)c(C)c2c1	tim10-1 inh 47 | tim10-1 confirm 33
CCN(C(=O)c1ccco1)c1nc(CC(=O)Nc2ccc(Cl)cc2)cs1	none
CCOc1ccc(NCC(=O)Nc2ccc(Cl)cc2C)cc1	tim10-1 inh 45.2 (no result: PfHsp90 set2) | tim10-1 confirm inactive
Cc1nc2cc(C(=O)N3c4ccccc4CC3C)ccc2s1 (stereo not given)	tim10-1 inh 43 | tim10-1 confirm inactive
CCN(CC)CCOc1cc2c(nn1)Oc1ccccc1N2C	none
O=S(=O)(NCc1ccco1)c1ccc2c(c1)Cc1ccccc1-2	tim10-1 inh 45 (no result: PfHsp90 set2) | tim10-1 confirm 35
Cc1cccn2c(=O)c(C=O)c(N3CCN(c4ccc(F)cc4)CC3)nc12	tim10-1 inh 48.8 | tim10-1 confirm 35.7
C/C(=N\Nc1cc(Cl)nc(C)n1)c1ccccc1	tim10-1 inh 41 (no result: PfHsp90 set2) | tim10-1 confirm 39
CC1=NN(c2ccc(Cl)cc2)C(=O)C1	tim10-1 inh 46.8 | tim10-1 confirm inactive
O=[N+]([O-])CC(c1ccccc1)P(=O)(c1ccccc1)c1ccccc1 (stereo not given)	Calb FLC 94.4, tim10-1 inh 40.6 | tim10-1 confirm inactive
Cc1cc(N(C)C(=O)c2ccc3c(c2)S(=O)(=O)c2cc(Cl)ccc2C3=O)c(C(F)(F)F)o1	none (no result: Calb FLC, SKKanGAS inh)
CC[C@]12c3[nH]c4ccc(OC)cc4c3CCN1C(=O)C(CC(=O)NCc1ccc(OC)c(OC)c1)C[C@@H]2C(=O)N1CCN(C(=O)C2CC2)CC1 (stereo not given in full)	none (no result: Calb FLC, SKKanGAS inh)
COc1ccc(Cl)cc1NC(=O)CSc1nc2ccsc2c(=O)n1CC1CCC(C(=O)O)CC1 (stereo not given)	none
Cc1cc(-c2ccc(C)c(S(=O)(=O)NCc3ccc(Br)cc3)c2)on1	tim10-1 inh 43 | tim10-1 confirm inactive
CCC1CCCCN1C(=O)CSc1nnc(CNC(=O)COc2ccc(Cl)cc2)o1 (stereo not given)	tim10-1 inh 40.2 | tim10-1 confirm inactive
COc1ccc(C(=S)N2CCNCC2)cc1	none
O=C(C1CCC1)N1CCCc2cc(S(=O)(=O)N3CCN(c4ccccc4)CC3)ccc21	tim10-1 inh 46 | tim10-1 confirm 35
